PLAP act: activators of human placental alkaline phosphatase; P05187; purified PLAP enzyme, luminescent substrate read-out; stronger effect = higher value; activation fold at 20 µM; hit rate 1.2% among 96,000; AID 696; in the data active means activation fold above about 2
CYP2C19 inhib: human CYP2C19 inhibition. CYP2C19 Supersomes, luciferin-H EGE luminescence, 30 min. P33261. hit rate 21% among 96,000. inhibition, % at 5 µM. AID 778;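 active means CYP2C19 inhibition above a set limit at 5 µM in the primary screen, cut at about 50% in these data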;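 further: plate controls were negative control wells for no effect and 2.5 mM tranylcypromine positive control for full effect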
Target sequence (P33261 whole entry, looked up): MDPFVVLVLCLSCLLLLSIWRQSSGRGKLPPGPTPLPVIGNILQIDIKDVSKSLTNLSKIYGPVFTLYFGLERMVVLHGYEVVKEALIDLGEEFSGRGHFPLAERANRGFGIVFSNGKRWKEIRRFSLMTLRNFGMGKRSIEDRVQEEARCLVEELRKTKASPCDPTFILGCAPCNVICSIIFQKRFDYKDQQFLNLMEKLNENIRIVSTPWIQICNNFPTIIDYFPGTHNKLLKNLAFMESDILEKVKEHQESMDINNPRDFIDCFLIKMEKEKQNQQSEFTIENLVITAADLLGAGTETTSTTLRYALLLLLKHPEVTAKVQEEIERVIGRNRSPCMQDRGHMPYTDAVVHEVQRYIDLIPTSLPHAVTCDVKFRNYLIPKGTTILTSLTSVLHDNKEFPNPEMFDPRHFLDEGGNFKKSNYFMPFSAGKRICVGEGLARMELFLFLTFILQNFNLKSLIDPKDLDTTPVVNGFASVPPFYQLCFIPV
CYP2C19 activ: cytochrome P450 2C19 (human) activation; P33261; AID 1025; recombinant CYP2C19, luciferin-H EGE luminescence; stronger effect = higher value; 0 = fully inhibited enzyme, 1 = untreated enzyme; 96,000 tested, under 10 active; activation factor at 5 µM;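 active means activation factor of at least 2 at 5 µM in the primary screen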;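 further: 0 = wells with 2.5 mM tranylcypromine and 1 = vehicle-only wells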
CYP2C9 act: CYP2C9 (human) activation; hit rate 1.4% among 96,000; AID 1024; activation factor at 5 µM; recombinant CYP2C9, luciferin-H conversion, luminescence; stronger effect = higher value; factor 1 = untreated enzyme, 0 = blocked;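 active means activation factor of 2 or more for CYP2C9 at a 5 µM dose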;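 further: 0 = sulfaphenazole-blocked wells and 1 = vehicle-only wells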
CYP2C9 inh: inhibitors of human CYP2C9; inhibition, % at 5 µM; CYP2C9 Supersomes, luciferin-H conversion, luminescence; P11712; AID 777; hit rate 20% among 96,000;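 active means blocking of liver enzyme CYP2C9 beyond about 50% at 5 µM, limit read from the data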
Numbers without * were called inactive; . = no result given. The list is not random: actives were taken first. Their share in the collection is about 31%.

SMILES	PLAP act	CYP2C19 inhib	CYP2C19 activ	CYP2C9 act	CYP2C9 inh
CCOC(=O)NC(Nc1nnc(C)s1)(C(=O)OCC)C(F)(F)F (centres undefined)	1	1	1	1	0
COc1ccc(OC)c2c(C)cc(NCCN3CCOCC3)nc12	1.3	9	0.9	1.1	-6
Cc1csc2ncc(C(=O)NCCc3ccccc3)c(=O)n12	1.4	54*	0.5	1.2	-17
O=C(CC1CCS(=O)(=O)C1)Nc1ccc[nH]c1=O (centres undefined)	1.1	15	0.8	1.1	-5
COc1cccc(-c2cc(C(=O)Nc3cc(C)nn3-c3ccccc3)no2)c1	1.1	-20	1.2	1.5	-51
COc1ccc(NC(=O)C2CC2)cc1NS(=O)(=O)c1ccc(F)cc1	1.2	58*	0.4	1	3
CCC(=O)c1ccc(OCc2ccc(C(=O)OC)o2)c(OC)c1	0.9	40	0.6	0.4	56*
Cc1cccc(C2CC(c3ccc(F)cc3)Nc3nc(N)nn32)c1 (centres undefined)	1.6	58*	0.4	1	4
COc1ccc(N(CC(=O)NCc2cccs2)S(=O)(=O)c2c(C)n[nH]c2C)cc1	1.9	73*	0.3	0.7	32
Cc1ccccc1NS(=O)(=O)c1cc(C(=O)Nc2cccc(N(C)S(C)(=O)=O)c2)ccc1C	1.2	38	0.6	0.2	78*
Cn1c(SCC(=O)c2ccc3c(c2)OCO3)nnc1C1COc2ccccc2O1 (centres undefined)	1.4	-8	1.1	0.6	44
CCOC(=O)c1c(C)[nH]c(N=Nc2cccc(C)c2)c1C	1.3	56*	0.4	0.1	93*
CN(C)CCN1C(=O)C(=O)/C(=C(/O)c2ccc(F)cc2)C1c1ccccc1 (centres undefined)	1.5	-6	1.1	0.9	7
COc1ccc(S(=O)(=O)NC2CCCCC2)c(C)c1C	0.6	96*	0	1.2	-18
O=C(Nc1ccc2c(c1)nc1n2CCSC1)c1ccccc1	1.1	38	0.6	0.5	54*
CS(=O)(=O)N1CCN(c2ccc(NC(=O)CSc3ccc(Cl)cc3)cc2)CC1	0.8	-2	1	0.8	16
CCC(c1nnnn1C(C)(C)C)N(CCOC)Cc1cc2cccc(C)c2n2nnnc12 (centres undefined)	1.1	-2	1	1	2
Cn1c(SCC(=O)N2CCOCC2)nc2sc3c(c2c1=O)CCCC3	1.3	60*	0.4	0.1	88*
O=C(CNC(=O)Cn1ccc2ccccc2c1=O)NCCCN1CCCCCC1	1.1	-17	1.2	1.2	-17
CNc1nc(C)nc(-c2ccccc2O)n1	0.9	16	0.8	2.1*	-112
Cc1c2cccn2cc[n+]1C	1	-6	1.1	1.2	-22
CCCCNC(=O)Nc1cc(C(=O)OC)ccc1Cl	0.9	23	0.8	1.1	-11
O=C(O)c1cc2c(s1)CCCC2	1.2	-22	1.2	1.1	-12
CCNc1nc(OC)nc(Oc2ccc(=O)n(-c3ccccc3)n2)n1	0.9	-5	1	1	-2
CSc1nsc(SC)c1NC(=O)Nc1ccccn1	1	50	0.5	0.5	45
SMILES	PLAP act	CYP2C19 inhib	CYP2C19 activ	CYP2C9 act	CYP2C9 inh
CCC(c1nnnn1C1CCCCC1)N(Cc1ccco1)Cc1cc2ccc(OC)cc2[nH]c1=O (centres undefined)	1	95*	0	0.2	84*
Cc1ccc(C(=O)CSc2nnc(COc3cc(C)cc(C)c3)o2)cc1	1.2	7	0.9	0.7	26
COc1ccc2[nH]c(=O)c(NC(N)=S)nc2c1	0.9	34	0.7	0.8	17
Cc1occc1-c1nnc(SCC(=O)NCc2ccc3c(c2)OCO3)n1CC(C)C	1	21	0.8	0.8	16
COc1ccc(NC(=O)CCN2CCN(S(=O)(=O)c3cc(Cl)ccc3Cl)CC2)cc1	1.8	91*	0.1	0.8	15
CCN(CC)CCn1c2ccc(F)cc2c2nc(C)sc21	1.7	28	0.7	0.7	27
CCOC(=O)c1sc(NC(=O)CSc2nc3c(cc2C#N)CCCCCC3)c(C#N)c1C	1.3	16	0.8	0.3	68*
CC(C)(C)C(=O)N=C1SC2CS(=O)(=O)CC2N1c1ccc2c(c1)OCO2 (centres undefined)	1.4	57*	0.4	0.4	63*
Cc1onc(-c2ccccc2Cl)c1C(=O)N(Cc1nc(-c2ccccc2)no1)C1CCCCC1	1.5	95*	0	0.1	86*
Cc1nc2nc(-c3cccs3)cn2nc1C	1.6	62*	0.4	0.9	8
Cc1cc(C(=O)CSc2n[nH]c(N)n2)c(C)n1-c1cccc(F)c1	.	90*	0.1	0.5	52*
COc1cccc(C2=CC(c3ccc(N(C)C)cc3)n3nnnc3N2)c1 (centres undefined)	0.8	-11	1.1	1.1	-9
COCCN1Cc2cccc(C(=O)NCc3ccccn3)c2C1=O	1.1	43	0.6	0.9	14
O=C(Nc1ccc(Cl)cn1)C1CCCN1S(=O)(=O)c1ccc(Cl)cc1 (centres undefined)	0.9	43	0.6	0.3	74*
Cc1ccc(NC(=O)N2CCC(C(=O)NCC(C)C)CC2)cc1	0.8	-22	1.2	1.2	-16
O=C(Cn1c(=O)n(Cc2ccco2)c(=O)c2c3c(sc21)CCCC3)Nc1ccccc1	1.6	72*	0.3	0.2	80*
Cc1nn(-c2ccccc2)c(C)c1/C=N/NC(=O)c1cc(-c2ccc(Cl)s2)[nH]n1	1	22	0.8	0.8	16
CC1(C)CC(NCc2ccc3c(c2)OCO3)CCO1 (centres undefined)	1	25	0.8	0.9	12
CCOC(=O)C1=C(N)OC2=C(C(=O)CC(C)(C)C2)C1C1CCCCC1 (centres undefined)	1	24	0.8	0.4	56*
Cc1nn(Cc2ccccc2Cl)c2sc(C(=O)NCCCn3ccnc3)cc12	1.5	90*	0.1	0	100*
Cc1cc(NC(=O)c2cncc(Br)c2)no1	0.8	2	1	1.2	-22
O=C(NCC12CC3CC(CC(C3)C1)C2)c1nn2c(c1Cl)NC(c1ccco1)CC2C(F)(F)F (centres undefined)	1.1	-1	1	1.1	-7
COc1ccc(S(=O)(=O)Nc2cc(C)ccn2)cc1OC	1	43	0.6	1.7	-70
COCCNC(=O)CN(c1cccc(OC)c1)S(=O)(=O)c1ccc(C)cc1	1.6	76*	0.2	0.6	40
CCCn1c(=O)c2c(C(F)(F)F)cc(-c3ccco3)nc2n(CCC)c1=O	0.8	-8	1.1	1.2	-17
SMILES	PLAP act	CYP2C19 inhib	CYP2C19 activ	CYP2C9 act	CYP2C9 inh
CCOC(=O)Cc1csc(NC(=O)CN(C)S(=O)(=O)c2cccc3cccnc23)n1	1.4	90*	0.1	0.1	92*
C=CCN1C(=O)CC(C(=O)NC)SC1=Nc1ccc(C(=O)OCC)cc1 (centres undefined)	1.5	11	0.9	0.7	25
Clc1ccc(CSc2ncn[nH]2)cc1	1.7	28	0.7	0.9	5
CCCN(CCC)c1nc(NC2CCN(C(=O)OCC)CC2)nc(OC)n1	1.3	31	0.7	0.5	49
CN(C1CCCCC1)S(=O)(=O)c1ccc(S(=O)(=O)N2CCN(CCC#N)CC2)cc1	0.9	-7	1.1	1	2
CCCn1c(=O)c2ccccc2n2c(SCCOc3ccc(C)cc3)nnc12	1.3	47	0.5	0.6	36
CCN1CCN(c2cc(C(C)(C)C)nc3c(-c4ccccc4)c(C)nn23)CC1	1.6	10	0.9	0.8	18
O=C(NC1(C(F)(F)F)NC(=O)N(CC2CCCCC2)C1=O)c1ccco1 (centres undefined)	0.8	18	0.8	0.7	31

Compound activity deposited in PubChem by Sanford-Burnham Center for Chemical Genomics.
